DT40 TDP1 no CPT – qHTS for Inhibitors of human tyrosyl-DNA phosphodiesterase 1 (TDP1): qHTS in cells in absence of CPT; DT40 Tdp1-/- hTDP1 cells, no CPT, ATP luminescence, 48 h; Potency, µM (series often up to 46.2 µM), most hits filed as inhibitors; 15% of 420,000 active; AID 686978, 2013; further: nearly all actives have a fitted effect of over 55% in size
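Camptothecin absent (DMSO only). Human TDP1-complemented DT40 knockout cells, 400 cells/well, 37 °C for minimum 48 hr; ATP measured via CellTiter-Glo, 30 min dark incubation, luminescence.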
DRD3 agonist – qHTS of D3 Dopamine Receptor Agonist: qHTS; D(3) dopamine receptor (Homo sapiens), P35462; D3R DiscoveRx beta-arrestin cells, luminescence, 90 min; max activation, %; 0.58% of 410,000 active; AID 652048, 2013; in the data active means max activation above about 30%
Target sequence (P35462 whole entry, looked up): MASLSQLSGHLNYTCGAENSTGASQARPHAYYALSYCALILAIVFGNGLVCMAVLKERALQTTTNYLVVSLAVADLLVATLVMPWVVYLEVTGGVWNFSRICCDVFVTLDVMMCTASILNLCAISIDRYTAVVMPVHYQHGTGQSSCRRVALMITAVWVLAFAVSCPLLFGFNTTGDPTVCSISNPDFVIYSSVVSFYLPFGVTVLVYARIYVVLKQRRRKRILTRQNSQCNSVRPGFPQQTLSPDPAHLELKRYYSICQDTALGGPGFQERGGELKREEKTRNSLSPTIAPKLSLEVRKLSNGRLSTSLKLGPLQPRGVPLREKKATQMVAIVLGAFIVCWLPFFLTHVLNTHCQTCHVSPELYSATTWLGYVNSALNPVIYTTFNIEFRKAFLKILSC
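Cells at 1500/well, incubated overnight, then treated with pinned compounds (dopamine as control) for 90 min at 37 degrees C. DiscoveRx reagent added for 30 - 60 minutes at room temperature; luminescence read.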
ClpP mod – qHTS Assay for Activators of ClpP | AID 651965, 2013 | ATP-dependent Clp protease proteolytic subunit (Bacillus subtilis (strain 168)), P80244 | Potency, µM (doses to about 57.5 µM) | purified B. subtilis ClpP, FRET peptide cleavage, 20 min | 1.9% of 340,000 active; active means well fitted falling curve with a large enough effect; inconclusive means small, poorly fitted or top-dose-only effect; inactive means no such curve, though single readings can be large or run the other way; further: the source files actives as falling curves though it sought activators and does not explain the sign; nearly all actives have a fitted effect of over 65% in size
Target sequence (P80244 whole entry, looked up): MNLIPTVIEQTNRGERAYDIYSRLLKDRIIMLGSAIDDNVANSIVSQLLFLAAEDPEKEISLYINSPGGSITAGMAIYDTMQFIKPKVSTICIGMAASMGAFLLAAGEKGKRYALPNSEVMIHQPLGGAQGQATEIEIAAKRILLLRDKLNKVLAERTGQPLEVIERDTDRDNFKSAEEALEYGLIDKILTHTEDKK
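Purified B. subtilis ClpP, 10 microg/mL final in Tris/HCl pH8 with KCl, BSA, glycerol and Tween-20, cleaved an Abz/nitrotyrosine-quenched decapeptide. Fluorescence (ex 320, em 430) was read at 0 and 20 min at room temperature. Delta was normalized to 5.8 microM ADEP and DMSO/no-enzyme controls.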
TDP1 cell CPT – qHTS for Inhibitors of human tyrosyl-DNA phosphodiesterase 1 (TDP1): qHTS in cells in presence of CPT; chicken DT40 Tdp1-/-;hTDP1 cells + 20 nM CPT, ATP luminescence, 48 h; Potency, µM (doses to about 46.2 µM), usual class: inhibitors; 12% of 420,000 active; further: nearly all actives have a fitted effect of over 55% in size
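Chicken DT40 Tdp1-/- cells complemented with human TDP1, 400 cells/well, exposed to compounds plus 20 nM camptothecin for at least 48 h at 37 C; viability read as ATP content by CellTiter-Glo luminescence.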
D3 antag – qHTS of D3 Dopamine Receptor Antagonist: qHTS; D3R cells, DiscoveRx beta-arrestin luminescence, antagonist mode; active compounds read low; max response, negative = inhibition, %; 2.5% of 360,000 active; AID 652054, 2013; in the data active means max response below about -50%; inconclusive means no clear call, values can overlap the other calls
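Cells plated overnight at 1500 cells/well, then exposed to library compounds with dopamine controls for 90 minutes at 37 degrees C. DiscoveRx reagent added for 30–60 minutes at room temperature; luminescence read, quantitative HTS format.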
IL-1B inflam inh – qHTS for Inhibitors of Inflammasome Signaling: IL-1-beta AlphaLISA Primary Screen | 4.7% of 360,000 active | activity change, % at 57.5 µM | THP-1 LPS/ATP IL-1B secretion, AlphaLISA, 16 h; active compounds read low; in the data active means activity change below about -50%; inconclusive means mostly about -30% to -49%
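THP-1 cells pretreated 1 hr with compounds (up to 57.5 uM final), then stimulated with LPS (250 ng/mL final) plus ATP (1.25 mM final); secreted IL-1B measured by AlphaLISA after 16 hr, decreased signal indicating inhibition.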
A number is an active result; n = inactive; u = inconclusive; x = not tested or not shown; ! = not active in a repeat. The list is not random: actives were taken first. Their share in the collection is about 21%. Unless noted, the call rests on the fitted dose curve; in most records, active means well fitted inhibition curve with a large enough effect; inconclusive means small, poorly fitted or top-dose-only effect; inactive means flat fitted curve, though single readings scatter.

SMILES	DT40 TDP1 no CPT	DRD3 agonist	ClpP mod	TDP1 cell CPT	D3 antag	IL-1B inflam inh
Cc1cc(N(C)C)nc(Nc2ccccc2)n1	u	n	n	n	n	-79.3
CCn1c(SC)nc2cc(S(=O)(=O)N3CCCCC3)ccc21	n	n	n	1.64µM	n	n
Cc1onc(-c2ccccc2)c1C(=O)NCc1ccc2c(c1)OCO2	n	n	n	n	n	n
CC1CCN(c2c(NCC3CCC(C(=O)NCc4ccccc4Cl)CC3)c(=O)c2=O)CC1 (stereo not drawn)	n	n	n	n	n	n
CC(C)(C)OC(=O)N(Cc1ccccc1)Cc1ccc(OCc2cccc(NC(=O)C3CC3)c2)cc1	u	65.0	n	u	n	n
O=S(=O)(c1cccc(F)c1)N1CCN(C(=S)NCc2ccccc2)CC1	n	n	x	n	n	n
COc1cccc(CN2CCN(Cc3cc(OC)c(OC)cc3[N+](=O)[O-])CC2)c1	16.4µM	n	n	u	n	n
O=C(NCc1ccc(C(F)(F)F)cc1)c1cccc2c(-c3ccc(F)c(F)c3)coc12	u	n	n	u	n	n
COc1cc2c(cc1OC)C(c1ccc(OC)c(OC)c1OC)CC(=O)N2 (stereo not drawn)	n	n	n	n	n	n
COc1cc(/C=C/C(=O)N2CCCN(C(=O)/C=C/c3cc(OC)c(OC)c(OC)c3)CC2)cc(OC)c1OC	u	n	n	n	n	n
CCCCOc1ccc(C2(C)NC(=O)NC2=O)cc1 (stereo not drawn)	18.4µM	n	x	u	n	n
CC(=O)c1cccc(NC(=O)CSc2nc(C3CC3)nc3ccccc23)c1	16µM	n	x	u	n	-96
COCCn1cc(C(=O)N2CCC(C)CC2)c2c3ccccc3n(C)c2c1=O	n	n	16µM	n	n	n
O=C1NC(Cc2ccccc2)c2nc3ccccc3c(=O)n2-c2cc3ccccc3cc21 (stereo not drawn)	13µM	n	u	13µM	n	n
Cc1ccc2nc(-c3ccc(C#N)cc3)c(Cc3cccc(Cl)c3)n2c1	18µM	n	n	18µM	-53	n
COc1ccccc1N1CCN(C(=O)c2cccc(S(=O)(=O)NCc3cccnc3)c2)CC1	u	n	n	16µM	n	n
COCCn1c(SCC(=O)NCC(c2ccccc2)N(C)C)nc2sc3c(c2c1=O)CCC3 (stereo not drawn)	n	n	n	n	n	n
O=C(C1CCCN(c2ncnc3c2nc2n3CCCCC2)C1)N1CCN(c2ccc(Cl)cc2)CC1 (stereo not drawn)	u	n	n	u	n	n
CC(c1nc2ccccc2[nH]1)n1c(=O)c(-c2cccnc2)nc2ccccc21 (stereo not drawn)	u	n	n	23µM	n	-88
Cc1ccc2c(CN3CCN(Cc4ccccc4)CC3)cc(=O)oc2c1C	18µM	n	x	u	n	-74
Cc1nc(-c2ccc(O)c(O)c2)cs1	u	n	n	16µM	n	n
Cc1onc(-c2ccccc2)c1-c1nnc(CN2CCN(S(=O)(=O)c3ccccc3F)CC2)o1	u	n	u	21µM	n	n
C=CCn1c(-c2ccc(Cl)cc2)c[nH]c1=S	u	n	n	n	-109.1	n
O=C(c1ccc([N+](=O)[O-])cc1Cl)N1CCN(Cc2ccccc2)CC1	n	n	n	u	n	n
CCC(=O)c1c(NC(C)C)cc(C)oc1=O	n	n	n	n	n	n
SMILES	DT40 TDP1 no CPT	DRD3 agonist	ClpP mod	TDP1 cell CPT	D3 antag	IL-1B inflam inh
CCOC(=O)Cn1cnc2onc(-c3ccc(F)cc3)c2c1=O	n	n	n	n	x	x
Cc1c(C(=O)N(Cc2ccc(Cl)cc2)CC2CCCO2)oc2ccc(F)cc12 (stereo not drawn)	14.6µM	n	n	u	x	x
CC(Oc1ccccc1)c1ccnc2nc(N3CCOCC3)nn12 (stereo not drawn)	u	n	x	n	n	n
Cc1ccc(S(=O)Cc2nc(-c3ccc(C(=O)NC(C)c4ccccc4)cc3)oc2C)cc1 (stereo not drawn)	14.6µM	n	n	u	x	x
COCCNC(=O)c1cccc2c(-c3cccc(C(N)=O)c3)coc12	u	n	n	u	n	n
COc1ccc(CCNC(=O)c2cc(=O)c3cc(C)c(C)cc3o2)cc1OC	7.31µM	n	n	n	x	x
Cc1cc(-c2ccnc(-n3ncc(C(=O)NCC4COCCO4)c3C3CC3)n2)c(C)s1 (stereo not drawn)	6.5µM	x	x	9.2µM	x	x
Cc1cc2c(s1)c1cnn(CC(=O)N3CCOCC3)c(=O)c1n2C	n	x	n	n	x	x
COc1ccc(-c2cc(CNc3nc(NC(C)C)nc4cc(-c5ccccc5)sc34)on2)cc1	3.66µM	n	u	4.11µM	n	-107.0
O=C(Nc1ccc2nc(-c3ccccn3)c(-c3ccccn3)nc2c1)N1CCCC1	u	x	n	u	x	x
O=C(N/N=C/C=C/c1ccccc1)c1cccc(Br)c1	21µM	n	n	u	n	n
O=C(/C=C/c1ccccc1)/C=C/c1ccccc1	x	n	n	5.2µM	-58	-98
Cc1ccc(NC(=S)NCCC(c2ccccc2)c2ccccc2)c(C)c1	16µM	n	n	23µM	-67	n
O=C(c1cc(-c2ccccc2)nc2ccccc12)N1N=C(C(F)F)CC1(O)C(F)F (stereo not drawn)	n	n	n	n	n	n
O=C1NC[C@H](c2ccccc2)N(CCc2cccc3ccccc23)C1=O	n	n	n	u	n	n
COc1cccc(C(=O)NCC(c2ccc3c(c2)OCO3)N2CCN(c3ccc(F)cc3)CC2)c1 (stereo not drawn)	10µM	n	n	15µM	u	n
Cc1cc(C(=O)CN2C(=O)NC3(CCCCC3)C2=O)c(C)n1-c1ccc2c(c1)OCO2	21µM	n	n	u	n	u
COc1ccc(C(CC(=O)Nc2ccc(OC)c(OC)c2)N2Cc3ccccc3C2=O)cc1 (stereo not drawn)	u	n	n	u	x	x
COC(=O)c1ccc(NC(=O)CCN2C(=O)C3CC=CCC3C2=O)cc1 (stereo not drawn)	n	n	n	n	n	n
Cc1cc(/C=N/NC(=O)c2cc3ccccc3o2)c(C)n1C	23.1µM	n	n	14.6µM	n	n
Cc1ccc(S(=O)(=O)N2C[C@@H](C)[C@]3(C2)[C@H](O)[C@H](OC(=O)Nc2cccs2)C[C@H]2C(=O)N(c4ccccc4)C(=O)[C@H]23)cc1	16µM	n	n	23µM	n	-109
CCc1ccc(NC(=O)c2nnn(Cc3cccc(C(F)(F)F)c3)c2N)cc1	n	n	n	n	x	x
CC(C)c1ccc(NC(=O)Nc2csc3c2CCCC3)cc1	u	n	n	u	x	x
CCCn1cnc2c(SCc3ccc(Cl)cc3)nc(N)nc21	u	n	n	u	n	-63
NC(=O)CC(NC(=O)c1ccc(Br)cc1)c1ccc(N2CCN(c3ccccc3)CC2)c([N+](=O)[O-])c1 (stereo not drawn)	u	n	n	u	n	n
